Screens as filed in PubChem.
A selection: hits, their analogues and other compounds. The true share with any hit is near 4.5%.
GAA850 FXN act: increases GAA850 frataxin promoter reporter activity. HEK293 lucGAA850 FXN promoter luciferase reporter, 24 h; percent of 10 µM SAHA response. activation, % at 6 µM. 360,000 tested, 0.56% active. AID 540364;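 active = activation above the average of all compounds screened plus 3 SD, cutoff fixed separately per campaign, cut at about 7.5% in these data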
DAX1 inh-1: NR0B1 (DAX1) inhibition | HEK293 Gal4-DAX1 luciferase reporter, luminescence | inhibition, % at 6.75 µM | 340,000 tested, 0.99% active | AID 504766;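 active = inhibition above the mean over all tested compounds plus 3 SD, cut at about 4.2% in these data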;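 note: inhibition shows as a rise in luminescence from relieved DAX1 repression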
Target sequence (P51843 207-470 limits assumed): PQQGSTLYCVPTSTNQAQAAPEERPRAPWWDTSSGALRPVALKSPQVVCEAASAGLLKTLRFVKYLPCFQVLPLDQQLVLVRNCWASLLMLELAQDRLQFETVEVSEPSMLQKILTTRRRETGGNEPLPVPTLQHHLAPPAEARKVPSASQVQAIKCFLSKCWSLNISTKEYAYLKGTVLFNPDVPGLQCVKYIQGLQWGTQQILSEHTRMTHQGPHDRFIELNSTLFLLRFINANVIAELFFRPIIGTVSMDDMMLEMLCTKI
hgDAF-12 ag: hgDAF-12 agonism, primary luciferase screen; HEK293 GAL4-hgDAF12 UAS-luciferase reporter, agonist luminescence; normalized to butyrate control; AID 687014; activation, % at 6.8 µM; 370,000 tested, 1.8% active;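 active = activation above a cutoff set at the mean of all screened compounds plus 3 SD, cut at about 10% in these data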
ssDAF12 agonist: activates DAF-12 receptor from parasite S. stercoralis; HEK293 ssDAF-12/GRIP1 lit1-tk-luc reporter, luminescence; % of 3 µM dafachronic acid response; AID 652126; 370,000 tested, 1% active; activation, % at 6.8 µM;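 active = activation above the mean over all tested compounds plus 3 SD, cut at about 0.9% in these data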
DAX1 inh-2: DAX1 (NR0B1) inhibition, primary screen; HEK293T StAR-luciferase reporter, SF-1/DAX-1 repression relief; inhibition, % at 6.8 µM; 370,000 tested, 1.1% active;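 active = inhibition above the mean over all tested compounds plus 3 SD, cut at about 3.6% in these data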;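 note: higher inhibition means more luminescence from relief of DAX-1 repression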
hcDAF-12 act: activators of H. contortus DAF-12 nuclear receptor; activation, % at 6.8 µM; HEK293 hcDAF-12 lit1-tk-luc reporter, luminescence; 0% DMSO, 100% Δ7-dafachronic acid; 370,000 tested, 1.4% active;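 active = activation above the mean of all tested compounds plus 3 SD, cut at about 5.5% in these data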
DAX1 inh confirm: confirmation of human DAX1 (NR0B1) inhibitors. shares compounds with DAX1 inh-2. HEK293T StAR-promoter luciferase reporter, SF-1/DAX-1 repression. inhibition, % at 6.8 µM. 2,400 tested, 87% active;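 active = inhibition above the average of every tested compound plus 3 SD, cut at about 3.8% in these data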;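 note: active compounds raise luminescence by relieving repression of the StAR reporter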
Target sequence (P51843 whole entry, looked up): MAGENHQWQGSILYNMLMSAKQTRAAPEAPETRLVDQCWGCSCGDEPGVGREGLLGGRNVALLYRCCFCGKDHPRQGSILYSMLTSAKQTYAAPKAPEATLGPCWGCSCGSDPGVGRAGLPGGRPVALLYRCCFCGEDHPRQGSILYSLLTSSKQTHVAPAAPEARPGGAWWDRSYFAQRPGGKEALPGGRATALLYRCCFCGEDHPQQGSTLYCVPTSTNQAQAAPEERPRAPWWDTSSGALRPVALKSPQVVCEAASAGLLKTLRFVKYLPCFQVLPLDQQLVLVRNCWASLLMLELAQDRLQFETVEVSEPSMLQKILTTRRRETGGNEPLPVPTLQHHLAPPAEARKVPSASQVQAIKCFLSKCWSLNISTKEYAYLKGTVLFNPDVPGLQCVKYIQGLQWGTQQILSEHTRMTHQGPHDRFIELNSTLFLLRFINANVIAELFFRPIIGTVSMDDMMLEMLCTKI
SF1 AF2mut Luc: nonselective inhibitor or artifact in SF-1 mutant DAX1 counter-screen. shares compounds with DAX1 inh-2. HEK293 StAR-luciferase, SF-1 AF2 mutant, luminescence. inhibition, % at 6.8 µM. 2,400 tested, 78% active. AID 652136;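 active = inhibition above the mean of all tested compounds plus 3 SD, cut at about 3% in these data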
LXR ag: activates human LXR-beta, counter-screen for hcDAF-12 agonists; shares compounds with hcDAF-12 act; HEK293 Gal4-LXR tk-luc reporter, luminescence, 24 h; normalized: DMSO 0%, positive control 100%; activation, % at 6.8 µM; 3,400 tested, under 10 active;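 active = mean percent activation of the reporter above a cutoff set as the average over tested compounds plus their standard deviation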
hcDAF12 ag: confirmation of H. contortus DAF-12 agonists | 3,400 tested, 61% active | HEK293 hcDAF-12 lit1-tk-luc reporter, luminescence; % of Δ7-dafachronic acid response | AID 743032 | shares compounds with hcDAF-12 act | activation, % at 6.8 µM;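 active = mean activation across triplicate tests above the threshold derived from the earlier primary screen, cut at about 5.5% in these data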
hgDAF12 conf: hgDAF-12 agonism, confirmation assay | shares compounds with hgDAF-12 ag | HEK293 GAL4-hgDAF12 luciferase reporter, agonist mode; percent of butyrate response | activation, % at 6.8 µM | 3,300 tested, 80% active | AID 743050;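 active = mean activation over triplicate wells above the hit cutoff derived from the earlier primary screen, cut at about 11% in these data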
LXRb DAF12 ctr: counter-screen for DAF-12 agonists: agonists of human LXR-beta | shares compounds with hgDAF-12 ag | HEK293 Gal4-LXR luciferase reporter, 24 h | AID 743051 | activation, % at 6.8 µM | 3,300 tested, under 10 active;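 active = mean activation of the triplicate above a set limit carried over from the primary screen, none filed active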
Of the large screens only hits and unclear results are named; the others gave an inactive call (follow-up assays come after a bar, where shown).

O=C(OCc1ccccc1)N1CCC2CC1c1ccc(N3CCOCC3)cc12 (stereo not given)	none
O=C(NC1=NCCS1)c1ccccc1Cl	none
CC(C)(C)c1ccc(-c2nnc(N)s2)cc1	hgDAF-12 ag 17, DAX1 inh-2 5.0 | DAX1 inh confirm 11 | SF1 AF2mut Luc 7.0 | hgDAF12 conf 12 | LXRb DAF12 ctr inactive
CCOC(=O)CSc1nc2sc3c(c2c(=O)n1-c1ccc(OC)cc1)CCN(C)C3	none
Clc1ccc(OCc2nc(-c3ccncc3)no2)c(Br)c1	hgDAF-12 ag 13, ssDAF12 agonist 1.2, DAX1 inh-2 5.9, hcDAF-12 act 8.3 | DAX1 inh confirm 12 | SF1 AF2mut Luc 8.5 | LXR ag inactive | hcDAF12 ag 6.2
CC(C)Nc1ncnc2c1ncn2[C@H]1CN(Cc2cccnc2)C[C@@H](CO)O1	none (no result: DAX1 inh-1)
O=C(Nc1nc2ccccc2s1)NC1CCCCC1	DAX1 inh-1 7.1, hgDAF-12 ag 17.8, DAX1 inh-2 6.1, hcDAF-12 act 6.1 | DAX1 inh confirm 10.3 | SF1 AF2mut Luc 6.0 | hgDAF12 conf 18.7 | LXRb DAF12 ctr inactive
COc1ccc(-c2nc3ccccc3s2)cc1	hgDAF-12 ag 13, DAX1 inh-2 6.1, hcDAF-12 act 12 | DAX1 inh confirm 14 | SF1 AF2mut Luc 3.6 | LXR ag inactive | hcDAF12 ag 13
OC[C@H]1O[C@@H](c2nc(-c3nc(-c4ccc(F)cc4)no3)cs2)[C@H](O)[C@@H]1O	hgDAF-12 ag 13, DAX1 inh-2 9.8 (no result: DAX1 inh-1) | DAX1 inh confirm 13 | SF1 AF2mut Luc 7.2 | hgDAF12 conf 16 | LXRb DAF12 ctr inactive
Cc1ccc(C(=O)CSc2cc(C)[nH]c(=O)n2)cc1	DAX1 inh-1 5.0, hgDAF-12 ag 14.6, DAX1 inh-2 11.8 | DAX1 inh confirm 11.4 | SF1 AF2mut Luc 8.3 | hgDAF12 conf 15.7 | LXRb DAF12 ctr inactive
O=C(/C=C/c1ccc(O)c(O)c1)NC(=O)c1ccccc1O	hgDAF-12 ag 15, DAX1 inh-2 4.6, hcDAF-12 act 6.5 | DAX1 inh confirm 8.1 | SF1 AF2mut Luc 4.0 | hgDAF12 conf 13 | LXRb DAF12 ctr inactive
COc1ccc(/C=N/NC(=S)Nc2ccccc2)cc1	hgDAF-12 ag 25.6, DAX1 inh-2 7.7 | DAX1 inh confirm 10.4 | SF1 AF2mut Luc 5.8 | hgDAF12 conf 14.6 | LXRb DAF12 ctr inactive
O=C(Nc1nc2ccccc2[nH]1)c1cccs1	hgDAF-12 ag 14.5, DAX1 inh-2 6.6 | DAX1 inh confirm 4.6 | SF1 AF2mut Luc 4.6 | hgDAF12 conf 12.9 | LXRb DAF12 ctr inactive
COc1ccc(CCN(C)C(=O)c2c(C)noc2C)cc1OC	none
Cc1occc1C(=O)NNC(=O)C1CCCCC1	none
C=CCNc1ncnc2c1cnn2-c1ccc(Cl)cc1	hgDAF-12 ag 15.0, DAX1 inh-2 8.8 | DAX1 inh confirm 15.9 | SF1 AF2mut Luc 8.1 | hgDAF12 conf 26.7 | LXRb DAF12 ctr inactive
COc1ccc(C(=O)NNC(=O)C2CCCN(C3CC(=O)N(c4ccccc4)C3=O)C2)cc1 (stereo not given)	none
COCCCNc1ccn2nc(-c3cccc(Cl)c3)cc2n1	hgDAF-12 ag 21.0, DAX1 inh-2 5.3, hcDAF-12 act 8.5 (no result: DAX1 inh-1) | DAX1 inh confirm 13.3 | SF1 AF2mut Luc 4.8 | LXR ag inactive | hcDAF12 ag 9.2 | hgDAF12 conf 20.9 | LXRb DAF12 ctr inactive
CCN1CCN(c2ccc(NC(=O)c3ccco3)cc2)CC1	hgDAF-12 ag 14, DAX1 inh-2 8.0 | DAX1 inh confirm 4.9 | SF1 AF2mut Luc 5.4 | hgDAF12 conf 13 | LXRb DAF12 ctr inactive
Cc1ccc(C)c(OCc2cc(C(=O)NC(C)c3cnn(C)c3)no2)c1 (stereo not given)	none
COC(=O)c1cc(C(=O)Nc2nc3ccccc3[nH]2)cc([N+](=O)[O-])c1	none
CCOC(=O)c1c(CN2CCCCC2)n(C)c2cc(Br)c(O)c(CN(C)C)c12	none (no result: hgDAF-12 ag, ssDAF12 agonist, DAX1 inh-2, hcDAF-12 act)
COc1ccc2nc(Nc3ccccc3OC)sc2c1	hgDAF-12 ag 20.4, ssDAF12 agonist 1.6, DAX1 inh-2 6.4, hcDAF-12 act 11.4 | DAX1 inh confirm 16.8 | SF1 AF2mut Luc 10.4 | LXR ag inactive | hcDAF12 ag 8.7 | hgDAF12 conf 21.8 | LXRb DAF12 ctr inactive
Cc1ccc(/C=c2/sc3n(c2=O)CCCN=3)o1	none
CCOC(=O)c1c(C)oc2c1c(CN1CCN(CCO)CC1)c(O)c1ccccc12	ssDAF12 agonist 1.1, DAX1 inh-2 4.8, hcDAF-12 act 7.1 | DAX1 inh confirm 4.2 | SF1 AF2mut Luc 3.7 | LXR ag inactive | hcDAF12 ag 6.8
COc1ccc2[nH]c3c(Cl)ncnc3c2c1	none
COC(=O)[C@]12C[C@H](CC(=O)NCCCCc3ccccc3)C(=O)N(Cc3ccco3)C1=C[C@H](COCc1ccccc1)O[C@@H]2C	none (no result: GAA850 FXN act, DAX1 inh-1)
Cc1ccc2nc(N)nnc2c1	none
Cc1ccc(S(=O)(=O)N2C[C@@H](C)[C@]3(C2)[C@H](O)[C@H](OC(=O)NC2CC2)C[C@H]2C(=O)N(c4ccccc4)C(=O)[C@H]23)cc1	none
Cc1nc(NC(=O)CC(C)C)sc1-c1csc(Nc2ccc(Cl)cc2)n1	none
Cc1ccccc1Cn1cc(CN2[C@H](C)COc3cc(Br)ccc3S2(=O)=O)nn1	none (no result: GAA850 FXN act, DAX1 inh-1)
Cc1ccc(-c2nc3cc(NC(=O)C(C)C)ccc3o2)cc1	hgDAF-12 ag 13, ssDAF12 agonist 1.3, DAX1 inh-2 5.1, hcDAF-12 act 7.9 | DAX1 inh confirm 14 | SF1 AF2mut Luc 4.4 | LXR ag inactive | hcDAF12 ag inactive | hgDAF12 conf 15 | LXRb DAF12 ctr inactive
c1ccc2c(C3=NNC(=NC4CC4)SC3)c[nH]c2c1	hgDAF-12 ag 20.4, ssDAF12 agonist 2.1, DAX1 inh-2 7.0, hcDAF-12 act 14.2 | DAX1 inh confirm 18.8 | SF1 AF2mut Luc 7.1 | LXR ag inactive | hcDAF12 ag 7.6 | hgDAF12 conf 12.7 | LXRb DAF12 ctr inactive
